Data as given in PubChem BioAssay (NCI).
About 83,000 compounds went through this panel and 20% of them were active in at least one assay; those are over-represented in the sample as a whole.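 Values shown are percent growth following 48 h exposure of cells in 96-well plates to a single concentration of compound; below 10 was considered active.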 Unmarked numbers belong to inactive results. The source made the active and inactive calls.

Assays:
Test in all cases: NCI-60 one-dose screen, 48 h (100 = growth as untreated, 0 = no growth, -100 = all killed)
Settings in all cases: 10 µM unless noted
HCT-15 colon = test system: HCT-15 colon
HT29 colon = test system: HT29 colon
SNB-75 CNS = test system: SNB-75 CNS
SNB-19 CNS = test system: SNB-19 CNS
U251 CNS = test system: U251 CNS
PC-3 prostate = test system: PC-3 prostate
SK-MEL-5 melanoma = test system: SK-MEL-5 melanoma
LOX IMVI melanoma = test system: LOX IMVI melanoma
SK-MEL-28 melanoma = test system: SK-MEL-28 melanoma
UACC-62 melanoma = test system: UACC-62 melanoma

| SMILES | growth (HCT-15 colon) | growth (HT29 colon) | growth (SNB-75 CNS) | growth (SNB-19 CNS) | growth (U251 CNS) | growth (PC-3 prostate) | growth (SK-MEL-5 melanoma) | growth (LOX IMVI melanoma) | growth (SK-MEL-28 melanoma) | growth (UACC-62 melanoma) |
| --- | --- | --- | --- | --- | --- | --- | --- | --- | --- | --- |
| CC1(C)NCCC[C@]2(C)[C@H]3CC=C4[C@@H]5C[C@](C)(COC(=O)c6ccccc6C(=O)O)CC[C@]5(C)CC[C@@]4(C)[C@]3(C)CC[C@@H]12 | 43.8% | 9.9% (active) | 74.7% | 68.9% | 41.1% | 43.1% | 77.5% | 54.4% | 93.4% |  |
| COc1cc(NC(=O)CSc2nc3ccc(Cl)cc3c(=O)n2-c2ccc(F)cc2)cc(OC)c1OC | 84.5% | 97.9% | 72.6% | 82.2% | 82.1% | 73% | 73.9% | 73.5% | 95.4% |  |
| COc1cc(-c2nn(-c3ccc(NC(=O)Nc4ccc(Cl)c(Cl)c4)cc3)cc2-c2ccncc2)ccc1Cl | 28.9% | 18.1% | 25% | 36.9% | 24.3% | 16.9% |  | 20.1% | 41.5% | 32.8% |
| COC(=O)C(N)CC(C)C (stereo not drawn) | 103% | 102% | 93.9% | 100% | 98% | 97.9% | 103% | 95.8% | 108% |  |
| CC(=O)N1CCN(CCNC(=O)n2cc(-c3ccncc3)c(-c3ccc(O)c(Cl)c3)n2)CC1 | 118% | 103% | 81.4% | 120% | 110% | 171% | 107% | 109% | 85.5% |  |
| CC1=C(C)C(=O)C(C(C)C2=C(C)C(=O)C(C)=C(C)C2=O)=C(C)C1=O | 99.7% | 68.7% | 96.6% | 99% | 81% | 52.4% | 75% | 81% | 117% |  |
| O=C(/C=C1\C(=O)N(Cc2ccc([N+](=O)[O-])cc2)c2ccccc21)c1ccc(OCCN2CCCC2)cc1 | 15.4% | 17.4% | 65.3% | 95.1% | 84.7% | 77% | 88.5% | 16.7% | 104% |  |
| N=c1c2c(=O)n3c(nc2nc2sc4ccc(Cl)cc4n12)-c1ccccc1Sc1ccccc1-3 | 13.6% | 26.8% | 18.6% | 30.5% | 24.7% | 11.2% | -2.17% (active) | 24.2% | 29.3% |  |
| CC1=C(C)C[C@]2(C(=O)O[C@H]3CCCC[C@@H]32)[S@](=O)C1 | 112% | 95.3% | 98.4% | 105% | 98.8% | 110% | 107% | 97.6% | 118% |  |
| COC(=O)/C=C/c1cc(O)c2oc(-c3ccc(O)c(O)c3)c(C(=O)OC)c2c1 | 14.1% | 59.8% | 7.74% (active) | 31.7% | 18.1% | 11.4% | -13.3% (active) | 19.1% | 57.2% |  |
| COc1cccc2c1nc1cccc(OC)c1[n+]2[O-] | 47.4% | 53.9% | 58.3% | 46.9% | 46.6% | 73.2% | 62% | 31.9% | 103% |  |
| O=C1Nc2c(c(=O)n(-c3ccccc3)c3ccccc23)C(c2ccc(Cl)cc2)N1 (stereo not drawn) | 90.4% | 106% | 80.7% | 60.4% | 85.9% |  | 80.4% | 36.4% | 90.9% | 62.8% |
| CCOC(=O)CNS(=O)(=O)CC(=O)c1ccccc1 | 110% | 80.1% | 69.4% | 94.3% | 96.7% | 92% |  | 104% | 127% | 95.3% |
| N#Cc1c(N)nc(Nc2nc3ccccc3[nH]2)nc1-c1ccc(Cl)cc1 | 109% | 95.4% | 95.1% | 107% | 97.6% | 94.8% |  | 96.2% | 115% |  |
| Cc1ccc2c(c1)C(=O)CCS2 | 90.8% | 103% | 80.8% | 111% | 92.9% |  | 104% | 95% | 102% | 97.4% |
| O=C(Nc1ccc(-n2cc(-c3ccncc3)c(-c3ccc(Cl)c(O)c3)n2)cc1)Nc1ccc(Cl)c(C(F)(F)F)c1 | 2.66% (active) | -92.4% (active) | -11.6% (active) | 27.4% | -31.4% (active) |  | -89.4% (active) | 5.17% (active) | -28.3% (active) | -25% (active) |
| COc1ccc(/C=N/c2cc(C(C)(C)C)nn2-c2ccccc2)cc1 | 86.8% | 99.9% | 114% | 94.6% | 97.9% |  | 98% | 99.8% | 111% | 86.7% |
| CCOC(=O)c1cc(-c2ccc(OC)cc2)[nH]c1NNC(=O)CCOC | 111% | 112% | 106% | 103% | 101% |  | 99.3% | 94.8% | 114% | 93.6% |
| O=C(/C=C/c1cccc(O)c1)c1cccc(-n2cc(-c3ccc(Cl)cc3)[nH]c2=O)c1 | -22.9% (active) | -10.1% (active) | 0.636% (active) | -10.6% (active) | -87.9% (active) |  | -0.458% (active) | -92.1% (active) |  | 5.09% (active) |
| CC(=O)N1N=C(c2ccc(Cl)cc2)CC1c1cn(-c2ccccc2)nc1-c1ccc([N+](=O)[O-])cc1 (stereo not drawn) | 92.6% | 93.8% | 72.5% | 90.1% | 96.9% |  | 101% | 97.8% | 110% | 85.1% |
| O=C(c1ccccc1)c1ccccc1-c1ccccc1 | 17.8% | -25.8% (active) | 3.14% (active) | 34.7% | 25.4% |  | 25% | 31.6% | 50.1% | 34.5% |
| O=C(O)CC1Cc2ccccc2C1C(=O)O (stereo not drawn) | 101% | 106% | 92.4% | 95% | 103% | 94.5% |  | 91.7% | 109% | 97.3% |
| CC(Br)c1nc2ccccc2cc1C(N)=O (stereo not drawn) | 98.9% | 105% | 88.3% | 105% | 97.9% | 103% |  | 85.6% | 107% | 93.7% |
| CCn1cnc(C[C@H](NC(=O)[C@@H](NC(=O)Nc2cc(C(F)(F)F)cc(C(F)(F)F)c2)C(C)(C)C)C(=O)OC)c1 | -68% [100 µM] (active) | -82.9% [100 µM] (active) | -98.8% [100 µM] (active) | -98.2% [100 µM] (active) | -94.5% [100 µM] (active) | -91.2% [100 µM] (active) |  | -87.4% [100 µM] (active) | -96% [100 µM] (active) | -98.7% [100 µM] (active) |
| O=S(=O)(Cc1cccc2c(CS(=O)(=O)c3ccc(Cl)cc3)cccc12)c1ccc(Cl)cc1 | 92.8% | 93.7% | 88.1% | 104% | 104% | 92% |  | 94.1% | 107% | 98.3% |
| COC(=O)c1ccc2[nH]c(O)c(C(=Nc3ccc(N(C)C(=O)CN4CCN(C)CC4)cc3)c3cccc(OC)c3)c2c1 | 7.72% (active) | -2.16% (active) | -2.49% (active) | 12.7% | 11.7% | 20.3% |  | 8.47% (active) | 19.5% | 36.6% |
| CC[C@@H](C)/C=C(C)/C=C/C(=O)c1c(O)c(-c2ccc(OC(=O)[C@@]34CC[C@@](C)(C(=O)O3)C4(C)C)cc2)cn(O)c1=O | 27% | 59.7% | 30.6% | 36.8% | 15.7% |  | -4% (active) | 0.589% (active) | 26.8% | 5.24% (active) |
| COc1ccc(C2=NN(C(=O)c3cc(-c4ccc(C)cc4)nc4ccccc34)C(c3cc(-c4ccccc4)nn3-c3ccccc3)C2)cc1 (stereo not drawn) | 82.6% | 105% | 88.3% | 83% | 85.3% | 74.7% |  | 80.6% | 93.8% | 83.5% |
| CC1C(=O)CCCC1=O | 96.6% | 94% | 90.9% | 106% | 108% | 108% |  | 106% | 105% | 103% |
| COc1ccc(-c2nc(Nc3nc4ccccc4[nH]3)nc(N)c2C#N)cc1 | 101% | 96% | 84.9% | 98.1% | 110% |  | 95.3% | 93.9% | 114% | 89.3% |
